KDM5B inh – KDM5B demethylase inhibition; Q9UGL1; KDM5B demethylase, FDH-coupled NADH fluorescence (FDH is formaldehyde dehydrogenase); Potency, µM (series often up to 57.7 µM), usual class: inhibitors; actives 2.6% (n = 220,000); AID 1347165; active means well fitted inhibition curve with a large enough effect; further: 0% is about no effect; nearly all actives have a fitted effect of over 70% in size
Target sequence (Q9UGL1 whole entry, looked up): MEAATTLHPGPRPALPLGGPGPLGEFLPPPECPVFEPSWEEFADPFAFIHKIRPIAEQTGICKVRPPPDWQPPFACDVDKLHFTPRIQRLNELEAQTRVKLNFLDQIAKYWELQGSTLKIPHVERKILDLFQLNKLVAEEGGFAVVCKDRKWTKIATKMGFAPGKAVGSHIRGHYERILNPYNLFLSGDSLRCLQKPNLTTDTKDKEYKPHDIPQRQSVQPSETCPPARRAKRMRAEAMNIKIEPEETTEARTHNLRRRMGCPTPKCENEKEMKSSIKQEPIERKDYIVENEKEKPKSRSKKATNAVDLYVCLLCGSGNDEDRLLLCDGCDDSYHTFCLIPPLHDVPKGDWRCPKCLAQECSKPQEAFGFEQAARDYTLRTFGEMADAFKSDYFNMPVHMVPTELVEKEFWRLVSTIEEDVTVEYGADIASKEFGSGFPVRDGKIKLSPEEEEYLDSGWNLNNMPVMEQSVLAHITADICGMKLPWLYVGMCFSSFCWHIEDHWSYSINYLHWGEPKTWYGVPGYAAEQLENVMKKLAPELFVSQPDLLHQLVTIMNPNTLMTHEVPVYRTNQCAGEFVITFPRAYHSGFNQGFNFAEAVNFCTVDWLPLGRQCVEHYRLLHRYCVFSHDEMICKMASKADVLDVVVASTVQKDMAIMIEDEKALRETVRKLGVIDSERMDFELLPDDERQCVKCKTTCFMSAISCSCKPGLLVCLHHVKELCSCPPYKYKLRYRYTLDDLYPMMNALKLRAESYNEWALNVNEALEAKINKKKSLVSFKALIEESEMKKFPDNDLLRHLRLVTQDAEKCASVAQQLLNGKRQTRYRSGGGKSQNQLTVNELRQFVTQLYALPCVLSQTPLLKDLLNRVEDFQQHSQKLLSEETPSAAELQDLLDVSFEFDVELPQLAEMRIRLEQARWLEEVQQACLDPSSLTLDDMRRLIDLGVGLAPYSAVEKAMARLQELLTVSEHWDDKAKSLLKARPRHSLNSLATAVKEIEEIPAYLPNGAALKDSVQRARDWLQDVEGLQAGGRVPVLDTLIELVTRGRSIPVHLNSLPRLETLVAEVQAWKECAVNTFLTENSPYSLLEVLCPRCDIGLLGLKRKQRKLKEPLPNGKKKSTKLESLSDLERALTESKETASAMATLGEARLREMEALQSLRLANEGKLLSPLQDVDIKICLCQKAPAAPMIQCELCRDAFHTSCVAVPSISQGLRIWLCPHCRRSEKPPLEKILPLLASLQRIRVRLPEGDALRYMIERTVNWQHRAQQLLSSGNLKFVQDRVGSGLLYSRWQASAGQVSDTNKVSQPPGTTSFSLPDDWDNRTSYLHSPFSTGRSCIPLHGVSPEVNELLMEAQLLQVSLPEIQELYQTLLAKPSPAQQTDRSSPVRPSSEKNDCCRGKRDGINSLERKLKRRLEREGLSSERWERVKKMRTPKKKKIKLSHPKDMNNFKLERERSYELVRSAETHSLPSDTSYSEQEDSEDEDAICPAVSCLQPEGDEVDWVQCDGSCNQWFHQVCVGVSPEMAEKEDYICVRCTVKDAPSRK
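qHTS format, multiple compound concentrations. Buffer 50 mM HEPES pH 7.5/0.01% Tween-20; 200 nM KDM5BΔAP final; 10 min compound preincubation; substrate-mix levels 12.5 µM peptide, 25 µM α-KG, 0.25 mM NAD⁺; 30 min RT; ΔRFU.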
* hit, by the source's call; i = inactive; ! = not active in a repeat. The sample as a whole holds a higher share of hits than the screen did. Potency means the concentration at half of the fitted maximal effect.

SMILES	KDM5B inh
O=C(c1ccsc1)N(CC1CCOC1)C1CC1 (configuration not stated)	i
Cc1cn2nc(C(=O)N3CCC(C)CC3)cc2c(N(C)Cc2ccccc2)n1	28.2µM*
O=C(c1cccc([N+](=O)[O-])c1)N1CCc2c(c3ccccc3n2CC2CC2)C1	i
CC1(C(=O)NCc2ccc(F)cc2)CCCc2cnc(Nc3cccnc3)nc21 (configuration not stated)	i
O=C(/C=C/c1c(Cl)cccc1Cl)NCCCn1ccnc1	i
Cc1ccc(CN(C)C2CCc3ccccc32)cc1 (configuration not stated)	i
O=C(c1nc(-c2ccsc2)c2cnccn12)N1CCOCC1	35.5µM*
Cc1ccc(S(=O)(=O)N2CCCC2c2cc(C(C)C)no2)cc1C (configuration not stated)	i
COCCn1cnc2ccc(OCC3CC3)nc2c1=O	i
O=C1CN(C(=O)C2CCN(c3nc4ccccc4o3)CC2)CCN1	i
COc1ccc(CN2CC3(Cc4ccccc4NC3=O)C2)cc1	i
Cc1c(Cc2ccccc2)c(=O)oc2cc(OCC(=O)NCCCO)ccc12	i
O=C(O)C(c1c[nH]c2ccc(OCc3ccccc3)cc12)N1CCN(CC(=O)N2CCOCC2)CC1 (configuration not stated)	i
CC(C)(C)c1nc(C(=O)N2CCN(c3ncccn3)CC2)n2ccccc12	79.4µM*
CCOC(=O)c1ccc(NC(=O)C2CC(=O)Nc3nc(C)nn32)cc1 (configuration not stated)	i
Cn1c(C(=O)NCCc2ccccc2)cc2sc(Cl)cc21	i
Cn1nc(C2CCCN(C(=O)C3CCOCC3)C2)n(C2CCCC2)c1=O (configuration not stated)	i
CC(C)C[C@@H]1N[C@H](C(=O)N2CCOCC2)Cc2cn(Cc3cccnc3)c3cccc1c23	i
COc1cc(-c2cc(C)c3cccc(OC)c3n2)cc2c1OCCN(C(=O)CCN)C2	28.2µM*
COC(=O)[C@@H]1Cc2ncn(Cc3ccc(Cl)cc3)c2CN1C(=O)CC(C)(C)CC(=O)O	i
COc1ccc(C(=O)NC2CCN(c3cc(-c4ccccc4)[nH]n3)C2)cc1F (configuration not stated)	i
O=C(Nc1cc(Cl)ccc1Cl)C12CC3CC(CC(C3)C1)C2	i
COC(=O)C1=C(C)OC(N)=C(C#N)C1c1ccc(C)cc1C (configuration not stated)	i
CC(C)c1nc(CNC(=O)c2ccc(OC3CCN(C(=O)C4CC4)CC3)cc2)cs1	i
Cc1ccc(CN2Cc3[nH]cnc3C[C@H]2C(=O)N2CCC(Cc3ccccc3)CC2)cc1	i
SMILES	KDM5B inh
Cc1ccc(C(=O)N2CCC3(CC2)N(c2ccccc2)C(=O)CS3(=O)=O)cc1	i
CCOc1ccc(NC(=O)Cc2cc(Cl)c3c(c2)OCCCO3)cc1S(=O)(=O)N(C)C	i
COc1cc(C(=O)NCc2nc(C)cs2)ccc1OC1CCN(C(C)=O)CC1	i
O=C(Nc1ccc(Cl)nc1)c1cnn2ncccc12	39.8µM*
N#C/C(=C\c1ccc(OCc2cccc(C(=O)O)c2)cc1)C(=O)N1CCOCC1	i
Cc1ccc(OCC(O)Cn2c(C)cc(=O)n3ncnc23)cc1 (configuration not stated)	i
CS(=O)(=O)N1C[C@H]2CCN(C(=O)c3cccc4[nH]ccc34)C[C@H]21	17.8µM*
O=C(Nc1ccc([C@H]2OCC(=O)N(CC3CCCCC3)[C@@H]2CO)cc1)c1ccccn1	i
CC1(C)CC(Nc2nccc(-c3cnn(-c4ccccc4)c3)n2)CC(C)(C)N1	28.2µM*
Cc1cc(NC(=O)NCC2CCN(CCc3ccc(F)cc3)CC2)ccc1Br	i
CCOC(=O)c1c(C)n(CC)c2ccc(OC(=O)c3ccccc3C)cc12	i
c1c[nH]c(-c2nc3ncccc3[nH]2)c1	141µM*!
Cc1ccc(C)c(NC(=O)c2cc3c(N4CCSCC4)nc(C)cn3n2)c1	31.6µM*
O=C1NC2(CN(C(=O)c3ccccc3F)C2)Oc2ccccc21	i
Cc1ccccc1-c1cnc2n[nH]c(-c3ccccc3)c2n1	31.6µM*
O=C(C(=O)N1CCN(C(=O)c2cc(-c3ccc(Cl)cc3)nc3ccccc23)CC1)N1CCOCC1	i
COc1cc(OC)c(C(=O)OCc2ccccc2Br)cc1OC	i
Cc1ccc(C)c(NC(=S)N/N=C/C2=CCC3CC2C3(C)C)c1 (configuration not stated)	i
Cn1ccnc1-c1ccc(N2CCC(C(O)Cc3ccccc3)CC2)nn1 (configuration not stated)	28.2µM*
COc1ccccc1-c1[nH]nc2ncc(C(=O)N(C)c3ccccc3)nc12	i
Cc1cccn2cc(COc3cccc(C(=O)O)c3)nc12	i
CCC1CCc2sc(C(=O)NCc3csc(-c4cccc(C)c4)n3)cc2C1 (configuration not stated)	i
Cc1cccc(-n2nc(C)c(CCC(=O)N3CCSCC3)c2Oc2ccccc2C)c1	i
